Measurements: PubChem BioAssay (NCI)
About 83,000 compounds went through this panel and 20% of them were active in at least one assay; those are over-represented in the sample as a whole.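 Interpretation: 100, growth as untreated; towards 0, rising growth inhibition; 0, no net growth; 0 to -100, cell death. Compounds scoring below 10 were considered active.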 Unmarked numbers belong to inactive results. Activity calls are given as the source filed them.

Legend:
Assay in all cases: NCI-60 one-dose screen, 48 h (100 = growth as untreated, 0 = no growth, -100 = all killed)
[1] = test system: NCI-H226 lung; details: 10 µM
[2] = test system: NCI-H322M lung; details: 10 µM
[3] = test system: HOP-62 NSCLC; details: 10 µM
[4] = test system: NCI-H522 lung; details: 10 µM
[5] = test system: COLO 205 colon; details: 10 µM
[6] = test system: DU-145 prostate; details: 10 µM
[7] = test system: SF-268 CNS; details: 10 µM
[8] = test system: SF-295 CNS; details: 10 µM
[9] = test system: SF-539 CNS; details: 10 µM
[10] = test system: M14 melanoma; details: 10 µM
[11] = test system: HCT-15 colon; details: 10 µM
[12] = test system: SNB-75 CNS; details: 10 µM
[13] = test system: SNB-19 CNS; details: 10 µM
[14] = test system: U251 CNS; details: 10 µM
[15] = test system: PC-3 prostate; details: 10 µM
[16] = test system: SK-MEL-5 melanoma; details: 10 µM
[17] = test system: UACC-62 melanoma; details: 10 µM
[18] = test system: SK-MEL-28 melanoma; details: 10 µM
[19] = test system: SK-MEL-2 melanoma; details: 10 µM
[20] = test system: HL-60(TB) leukemia; details: 10 µM unless noted

SMILES | growth [1] | growth [2] | growth [3] | growth [4] | growth [5] | growth [6] | growth [7] | growth [8] | growth [9] | growth [10] | growth [11] | growth [12] | growth [13] | growth [14] | growth [15] | growth [16] | growth [17] | growth [18] | growth [19] | growth [20]
CN(C)CCc1cn(C2CCC2)c2cccc(O)c12 | 69.6% | 91.2% | 82.1% | 83.6% | 81.1% | 91.3% | 81.6% | 76.4% | 61.9% | 15.9% | 62.2% | 58.3% | 87% | 65.7% | 59.9% | 46.6% | 48.9% | 3.47% (active) | 99.4% | 12.5%
COP(=O)(CC(F)(F)C(F)(F)F)OC | -55.6% (active) | 109% | 99.7% | -71.5% (active) | -59.3% (active) | 9.69% (active) | 88.4% | 100% | 4.99% (active) | -65.3% (active) | -15.2% (active) | 87.5% | 101% | 81.7% | 69.5% | 80.8% | 65.3% | -58.1% (active) | 25.2% | 8.78% (active)
C#CC[Se]C(=O)c1ccc(C(=O)[Se]CC#C)s1 | 76.5% | 14.5% | 29.8% | 99.8% | 86% | 56% | 105% | 13.3% | 65.5% | 73.7% | 93.2% | 109% | 58.7% | 44.7% | 44.9% | 96.6% | 92.3% | 104% | 126% | -19.7% (active)
C[C@H]1[C@H](OC(=O)CCC(=O)N(CCCc2cn(-c3ccc(CN4CCOCC4)cc3)nn2)CCNc2ccnc3cc(Cl)ccc23)O[C@@H]2OC3(C)CC[C@H]4[C@H](C)CC[C@@H]1[C@@]24OO3 | 54.1% | 20.9% | 56.4% | -22.3% (active) | -30.1% (active) | 49.7% | 50.1% | -2.37% (active) | -73% (active) | -66.3% (active) | 8.55% (active) | 38.7% | 50.9% | 13.3% | 29.2% | -90% (active) | 16.6% | -69.3% (active) | 44.2% | -47% (active)
O=C([Se]C1C=CCCC1)c1ccc(C(=O)[Se]C2C=CCCC2)s1 (configuration not stated) | -42.9% (active) | -28.5% (active) | -50.6% (active) | -92.8% (active) | -95.7% (active) | -3.45% (active) | 0.795% (active) | -44.2% (active) | -100% (active) | -81.2% (active) | -25.1% (active) | -77.6% (active) | -93.8% (active) | -88% (active) | -16.5% (active) | -88.8% (active) | -89.2% (active) | -79.4% (active) | -37.7% (active) | 1.11% (active)
CC[C@]12C=CCN3CC[C@@]4(c5ccc(OC)cc5N(C)[C@H]4[C@@](O)(C(=O)OC)[C@@H]1OC(=O)CCCC[P+](C1CCCCC1)(C1CCCCC1)C1CCCCC1)[C@@H]32 | -22% (active) | 16.1% | 9.52% (active) | -71.8% (active) | -76.6% (active) | 9.57% (active) | -70.5% (active) | -19.6% (active) | -93.9% (active) | -83.5% (active) | 75.2% | -81.4% (active) | -71.1% (active) | -87.9% (active) | 3.69% (active) | -96.1% (active) | -96.9% (active) | -86.5% (active) | -88% (active) | 
CC1=C2C(=C[C@@](C)(COP(=O)(Oc3ccccc3)Oc3ccccc3)[C@@H]2O)C(=O)[C@@](C)(O)C12CC2 | -63.9% (active) | -59.5% (active) | -88.4% (active) | -93.4% (active) | -95.8% (active) | -96.3% (active) | -74.3% (active) | -59% (active) | -99.1% (active) | -22.9% (active) | -32.5% (active) | -94% (active) | -17.5% (active) | -43.4% (active) | -31% (active) | -99.2% (active) | -87.7% (active) | -88.1% (active) | -83.9% (active) | 
N#C[Se]CC(=O)Nc1cccc(C(F)(F)F)c1 | -37.7% (active) | -19.6% (active) | -57.6% (active) | -70.2% (active) | -1.16% (active) | -13% (active) | 2.88% (active) | -72.7% (active) | -91% (active) | -42.7% (active) | -84.8% (active) | -23.5% (active) | -88.1% (active) | -48.4% (active) | 26.8% | -73.4% (active) | -77.4% (active) | -63.2% (active) | -31.1% (active) | 0.147% (active)
O=C(/C=C/c1ccc(Cl)cc1)c1nc2ccccc2n1Cc1ccc(F)cc1 | 36.6% | 53.5% | 17.7% | 34.9% | 71.9% | 37.6% | 39.9% | 50.7% | -41.7% (active) | 16.1% | -1.45% (active) | 60.9% | 25% | -62.8% (active) | 19.5% | 69% | 23.5% | 38.9% | 68.3% | -2.58% (active)
CC[C@@]12CC(C(=O)OC)=C3Nc4cc5c(cc4[C@@]34CCN(C[C@H]3O[C@H]31)[C@@H]24)[C@@H]1[C@H](O5)[C@@H](O)[C@@]2(CC)CC(C(=O)OC)=C3Nc4cc(OC)ccc4[C@@]34CCN1[C@@H]24 | -4.56% (active) | 25.1% | 21.5% | 2.96% (active) | -59.1% (active) | 50.7% | 38.5% | 0.382% (active) | 21.7% | 28.7% | -38.1% (active) | -4.82% (active) | 21.3% | 17.2% | 22.2% | -85.1% (active) | 3% (active) | 27.1% | -12% (active) | -17% (active)
COc1ccc2cc([C@H](C)C(=O)[Se]CCC#N)ccc2c1 | -49.9% (active) | -21.6% (active) | -81.2% (active) | -95.6% (active) | -71% (active) | -76.4% (active) | -45.8% (active) | -70.3% (active) | -67.3% (active) | -63.9% (active) | -31.7% (active) | -46.8% (active) | -68.7% (active) | -95.3% (active) | -10.1% (active) | -70.4% (active) | -67.7% (active) | -37.9% (active) | -42.1% (active) | -42.5% (active)
O=C(/C=C/c1ccco1)c1nc2ccccc2n1Cc1ccc(F)cc1 | 77.9% | 79.2% | 87.6% | 62.1% | 81.9% | 56.6% | 63.4% | 76% | 64.6% | 88.2% | 32.3% | 28.7% | 77.7% | 40.9% | 65.6% | 86.5% | 45.4% | 81.8% | 69.9% | 15.8%
O=C(/C=C/c1ccc(F)cc1)c1nc2ccccc2n1Cc1ccc(F)cc1 | -35.7% (active) | 40.5% | -1.76% (active) | 44.1% | -32% (active) | 18.4% | 16.2% | -10.9% (active) | -63.5% (active) | -3.51% (active) | -61% (active) | 20.6% | 13.8% | -56.3% (active) | 8.29% (active) | 21.1% | -41.7% (active) | -15.8% (active) | 21.3% | 6.99% (active)
COC(=O)C[C@](O)(CCC(C)C)C(=O)O[C@H]1C(OC)=C[C@@]23CCCN2CCc2cc4c(cc2[C@@H]13)OCO4 | -20.4% (active) | -9.27% (active) | 4.64% (active) | -70% (active) | -55.4% (active) | -24.1% (active) | -21.7% (active) | -23.6% (active) | -51.4% (active) | -76.4% (active) | -29.7% (active) | -48.8% (active) | -28.3% (active) | -25.2% (active) | -23.5% (active) | -70.4% (active) | -25.2% (active) | -32.9% (active) | -46.4% (active) | 
O=C(/C=C/c1ccc(Cl)cc1Cl)c1nc2ccccc2n1Cc1ccc(F)cc1 | 38.7% | 69.7% | 58.2% | 76.2% | 83.6% | 55.4% | 49.9% | 60.6% | 17.9% | 59.8% | 11.8% | 38.6% | 57.7% | 13.4% | 29.4% | 74.5% | 40.1% | 74% | 94.7% | 28%
C#CC[Se]C(=O)c1ccc2n[se]nc2c1 | 23% | 12% | 28.6% | 51.9% | 58.6% | 71.8% | 89.4% | 25.4% | 40.3% | 54.9% | 25.8% | 56.5% | 79.9% | 73.2% | 39.6% | 83.2% | 51.4% | 79.4% | 104% | 1.82% (active)
